The values that follow come from PubChem BioAssay AID2289 (National Center for Advancing Translational Sciences (NCATS), 2010).

SMILES strings stand for the structures. In all, about 340,000 compounds went through this assay and about 3,300 (0.97%) were called active. Inconclusive results (about 9%) are left out. Calls come from the whole dose curve; as a rule, active = well fitted inhibition curve with a large enough effect; inconclusive = small, poorly fitted or top-dose-only effect, or effect the other way; inactive = flat fitted curve, though single readings scatter. The list shows a part of the results.
Potency is the fitted concentration of half-maximal effect.

This experiment in a line: qHTS Assay for Modulators of miRNAs and/or Inhibitors of miR-21. Note: nearly all actives have a fitted effect of over 55% in size. The note with it: HeLa miR-21-FLuc reporter, luciferase luminescence, 48 h; actives lower the signal. The procedure, abridged: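 HeLa cells stably expressing CMV-driven firefly luciferase with a downstream miR-21 binding sequence, endogenously expressing miR-21, were treated with titrations (up to about 40uM final) for 48 hours at 37 degree Celsius. Luciferase luminescence was read after lysis.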
On to `Cc1cc2ncn(C(=O)N3CCC(C)CC3)c2cc1C`, for which the Potency is 10.4 µM (active). For the molecule `CCOc1ccc(N=C/C=C/c2ccccc2)c(O)c1`, the Potency is 3.29 µM (active).

For `Cc1cc(C)cc(NC(=O)c2oc3ccc4c(c3c2C)C(=O)CC(C)(C)O4)c1`, the Potency was 0.826 µM (active). The figure for `COC(=O)N/N=C\c1c(C)nn(-c2ccccc2)c1Cl` is 7.36 µM (active).

As for `O=C(c1ccc(-c2ccc(Cl)cc2Cl)o1)N1CCOCC1`, the Potency is 7.36 µM (active). With `Cc1cccnc1NC(=S)NC(=O)/C=C/c1ccco1`, the Potency is 9.27 µM (active). With `Cc1ccc(-c2nnc(/C=C/c3ccccc3)o2)cc1`, the Potency was 0.329 µM (active). The figure for `O=c1cccccc1NN=C1CCCCCC1` is 3.29 µM (active). Regarding `O=C(Nc1ccc(N2CCOCC2)c(Cl)c1)C1CCCCC1`, the Potency is 16.5 µM (active).

Regarding `O=C(c1ccco1)N1CCN(C(c2ccccn2)c2nnnn2C2CCCC2)CC1` (stereo unspecified), the Potency is 7.36 µM (active).

Take `CCN1CCN(Cc2ccc(NC(=O)Nc3ccc(SC)cc3)cc2)CC1`: the Potency was 14.7 µM (active). Turning to `Cc1ccc(SC[C@H](CC(C)C)N2CCN(C)CCC2=O)cc1`, the Potency was 10.4 µM (active).

For `Cc1nn(-c2ccc(F)cc2)c(Cl)c1/C=N/NC(=O)c1cccs1`, the Potency is 2.93 µM (active). The figure for `Cc1nn(-c2ccccc2)c(N)c1-c1ccccc1` is 6.56 µM (active); for `Cn1c(NC(=O)CCc2ccccc2)cc(=O)n(C)c1=O` it is 3.69 µM (active).

With `O=C(/C=C/c1ccc(F)cc1)NCCC1=CCCCC1`, the Potency was 7.36 µM (active). The same measure for `CCOC(=O)N/N=C\C=C\c1ccc2c(c1)OCO2`: 7.36 µM (active); for `COc1ccc(N2Cc3ccccc3C2=NC(=O)c2cccc([N+](=O)[O-])c2)cc1`: 13.1 µM (active); for `Cc1ccc(C)c(NC(=O)c2cc(-c3cc(C)ccc3O)n[nH]2)c1`: 5.21 µM (active). With `Nc1ccc(-c2nnc(-c3ccc(N)cc3)o2)cc1`, the Potency was 3.29 µM (active). The figure for `Cc1oncc1C(=O)Nc1ccc2ccccc2c1` is 7.36 µM (active); for `Clc1ccc(-c2csc(N3CCOCC3)n2)cc1` it is 3.29 µM (active). `Cc1ccc2cc(CCNC(=O)c3ccco3)c(=O)[nH]c2c1`: the Potency was 5.85 µM (active).

Consider `CC(=O)N1CCC(=NNC(=O)c2cccs2)CC1`, for which the Potency is 3.69 µM (active). The figure for `CCn1c(O)c(/C=C2\C=Nc3ccccc32)sc1=O` is 1.17 µM (active). The same measure for `Cc1cc(C)nc(S/C=C/C(=O)c2ccccc2F)n1`: 11.7 µM (active). Regarding `Clc1ccccc1-c1nnc(-c2ccccc2Cl)o1`, the Potency was 3.69 µM (active). The figure for `Cc1ccc2nc(CNC(=O)c3ccccc3)[nH]c2c1` is 6.56 µM (active); for `Clc1cccc(OCc2nnc(-c3ccccc3Br)o2)c1` it is 16.5 µM (active); for `CC1CC1c1ccc(/C=C(\C#N)C(=O)Nc2ccccc2Cl)o1` (stereo unspecified) it is 14.7 µM (active). The same measure for `Cc1ccc2oc(-c3ccc(C)c(NC(=O)/C=C/c4ccc(Cl)cc4)c3)nc2c1`: 3.69 µM (active); for `FC(F)(F)c1cccc(N/N=C/c2ccccc2)c1`: 6.56 µM (active). The figure for `CCOC(=O)c1c(C)[nH]c(C(=O)OCCOc2ccccc2C)c1C` is 1.85 µM (active); for `COc1ccccc1-c1cnn2c(NC3CCCC3)cc(C)nc12` it is 5.85 µM (active); for `c1ccc(Cn2nc(-c3ccccc3)nc2-c2ccccc2)cc1` it is 16.5 µM (active). Regarding `COc1ccccc1/C=C/C=N/NC(=O)c1cccs1`, the Potency was 3.69 µM (active). Take `O=C(CCCc1ccccc1)Nc1cccc(C(=O)O)c1`: the Potency was 0.464 µM (active). The figure for `Fc1ccccc1Nc1nc2ccccc2o1` is 0.521 µM (active). The same measure for `Cc1c(C(=O)N(CCO)Cc2ccccc2)oc2c(F)cccc12`: 13.1 µM (active); for `O=C1CCNc2ccc(-c3ccccc3)cc21`: 6.56 µM (active); for `CN1CCN(C(=S)c2ccc(-c3cccc(Cl)c3Cl)o2)CC1`: 5.21 µM (active). Turning to `CCSc1nnc2ccc(-c3ccc(C)cc3)nn12`, the Potency was 16.5 µM (active). The same measure for `COc1cc(SC)ccc1C(=O)Nc1ccc2ncccc2c1`: 0.369 µM (active). The figure for `CC(C)(C)c1ccc(/C=C/C(=O)Nc2nncs2)cc1` is 0.369 µM (active).

Turning to `CCc1ccc(-n2nnc(-c3nc(-c4ccccc4)no3)c2C)cc1`, the Potency was 1.17 µM (active). For `O=C(Nc1ccc(F)cc1F)c1ccc2ncsc2c1`, the Potency was 13.1 µM (active). The figure for `Cc1nn(-c2ccccc2)c(Cl)c1/C=N/NC(=O)c1ccc(NS(=O)(=O)c2cccs2)cc1` is 4.14 µM (active); for `O=c1n(Cc2ccccc2Cl)nc2n1-c1ccccc1SC2` it is 10.4 µM (active). The figure for `C#Cc1cccc(NC(=O)CSc2nnc(-c3ccc(C(F)(F)F)cn3)o2)c1` is 4.14 µM (active); for `Cc1cccc(NC(=O)c2ccc3c(c2)OCCO3)c1C` it is 4.65 µM (active); for `O=C(Oc1ccc2c(c1)OCO2)c1ccc(F)cc1Cl` it is 16.5 µM (active).

As for `Cc1ccc(C(=O)C(C)OC(=O)c2ccccc2[N+](=O)[O-])cc1` (stereo unspecified), the Potency was 4.65 µM (active). As to `c1ccc2c(c1)ccc1nnc(SCc3ccc4c(c3)OCCO4)n12`, the Potency is 16.5 µM (active).

Regarding `Cc1cc(C(=O)N/N=C/c2ccccc2)c(C)o1`, the Potency was 6.56 µM (active). The figure for `COc1ccc(-c2csc(C3=C(O)CN(CCCN4CCCC4=O)C3=N)n2)cc1OC` is 16.5 µM (active); for `C/C(=N/Nc1ccccc1C(=O)O)c1cccs1` it is 14.7 µM (active). Regarding `CN1CCc2c(sc3c2C(=O)NC(c2cccc(OC(=O)c4cccs4)c2)N3)C1` (stereo unspecified), the Potency was 18.5 µM (active). The figure for `COc1ccc(-c2cc3ccc(OCC(C)=O)cc3oc2=O)cc1` is 0.656 µM (active); for `CCOc1ccc(NC(=O)c2ccccc2SC)cc1` it is 7.36 µM (active). The same measure for `Cc1cccc(OCC(=O)O/N=C(\N)c2ccccn2)c1`: 7.36 µM (active); for `Clc1ccc2c(c1)C1OCCC1C(c1ccco1)N2` (stereo unspecified): 6.56 µM (active); for `COc1ccccc1OCCNC(=O)c1ccc(Br)cc1`: 16.5 µM (active).

With `CCCNC(=O)c1cccc(COc2ccccc2OC)c1`, the Potency is 2.07 µM (active). For `CCC(=O)c1ccc(OCc2ccccc2)c(OC)c1`, the Potency was 6.56 µM (active).

Regarding `COc1ccccc1OCCNC(=O)c1ccc2c(c1)CCC2`, the Potency was 5.85 µM (active).

With `Cc1ccc(OCCNC(=O)c2ccc(C)cc2)cc1`, the Potency is 14.7 µM (active).
